Each structure is given as a SMILES string. The whole screen tested about 52,000 compounds, of which about 1,700 (3.3%) were called active. The entries come from a sample that favours actives as a whole. A number with no mark means an inactive call. Rule as the data show it: active = survival mostly below about 52% (no sharp cut-off); inactive = mostly above about 56%.

The test relates to Wild type. In words: S. aureus survival, RN4220 and DeltatarO strains – OD600, teichoic acid synthesis inhibitors, primary screen (AID 463173). Conditions: S. aureus RN4220 wild type/DeltatarO growth, OD600, 18 h, stronger effect = lower value, screened at 18.75 µg/mL (by protocol).
Regarding `Cc1cccc(Oc2coc3cc(OCC(=O)NC4CCCCC4)ccc3c2=O)c1`, the survival is 80%. In the case of `COc1ccc(Nc2ncc3c(n2)CCN(Cc2ccc(Br)s2)C3)c(OC)c1` it was 127%; in that of `CC(C)c1ccc(OCC(=O)Nc2cc(-c3nc4ncccc4o3)ccc2Cl)cc1`, 128%. In the case of `CCOC(=O)Cn1c(=O)n(CC2CCCO2)c2nc(-c3ccc(C)cc3)nc(C(N)=O)c21` (configuration not stated) it was 63%; in that of `O=C(Cc1ccccc1)Nc1cccnc1`, 116%.

On to `COC(=O)c1ccc(Nc2nc(-c3ccc(C)cc3)nc3ccccc23)cc1`, for which the survival is 7% (active). Regarding `CC(=O)N1CCC2(CC1)OC(=O)C(C)=C2C(=O)Nc1cccc(Cl)c1C`, the survival was 82%. In the case of `Cc1ccc(NC(=O)CSc2nc3n[nH]c(C)c3c(=N)n2-c2cccc(C)c2)cc1` it was -6% (active). In the case of `Cc1ccc(-c2c(C(=O)NCCc3ccc(Cl)cc3)oc(=O)c3ccccc23)cc1` it was 57%.

For `CCN1CCC(N(Cc2cccc(OC)c2)C(=O)Nc2cccc(C)c2C)CC1`, the survival is -3% (active).

As for `CCc1ccc(CNC(=O)CCn2nc(C)c3c(C)n(-c4ccccc4)nc3c2=O)cc1`, the survival is 65%. In the case of `COc1ccccc1OCCn1c(NC(=O)c2ccc(Cl)cc2)nc2ccccc21` it was 80%. In the case of `CCN(CC)S(=O)(=O)c1ccc2c(c1)N(CC(=O)NCc1ccccc1)C(=O)C1CCCCN21` (configuration not stated) it was 102%. In the case of `Cc1ccc2oc(=O)n(CCNC(=O)Nc3ccccc3C)c2c1` it was 119%; in that of `CCc1nn2c(=O)cc(COC(=O)c3cccc(NC(=O)c4ccccc4C)c3)nc2s1`, 91%; in that of `Cc1cccc(C(=O)NCc2nc3ccccc3n2Cc2ccccc2Cl)c1`, 107%.

Take `Cc1c(Cl)cccc1-c1ccc(C(=O)Nc2ccc3oc(-c4cccnc4)nc3c2)o1`: the survival was 79%.

Take `Cc1ccc(NC(=O)COCc2cc(-c3cccs3)on2)cc1Cl`: the survival is 65%. In the case of `CCOc1ccc(-n2c(SC(C)C(=O)OC)nc3c([nH]c4ccccc43)c2=O)cc1` (configuration not stated) it was -2% (active); in that of `Cc1ccc(S(=O)(=O)N2CCN(C(=O)CN3CCOCC3)C2C(C)C)cc1` (configuration not stated), 105%; in that of `O=C(NC1CC(=O)N(c2ccc(Cl)cc2)C1)c1ccc(S(=O)(=O)N2CCCC2)cc1` (configuration not stated), 127%. In the case of `Cc1cc(OCCn2c(C3CC(=O)N(Cc4ccc(F)cc4)C3)nc3ccccc32)ccc1Cl` (configuration not stated) it was -15% (active); in that of `Cc1ccc(CSc2cn(CCNC(=O)c3cccs3)c3ccccc23)cc1`, 62%. In the case of `CCOc1ccc(S(=O)(=O)n2nc(C)c(S(=O)(=O)N3CCCCC3)c2C)cc1` it was 67%. Take `COc1cccc(NC(=O)N(Cc2c[nH]c3ccccc23)C2CCCCC2)c1`: the survival was 71%. As to `COc1ccccc1CNc1ccc(-c2nc(-c3ccccn3)no2)cc1[N+](=O)[O-]`, the survival is 77%. Consider `CC1Cc2cc(S(=O)(=O)N(C)c3ccc(Br)cc3)ccc2N1C(=O)C1CC1` (configuration not stated), for which the survival was 106%.

`COc1ccc(OC)c(NC(=O)c2sc3nc4c(cc3c2N)CCCCCC4)c1`: the survival is 70%. In the case of `COc1ccc(-c2nc3scc(CCNS(=O)(=O)c4c(C)noc4C)n3n2)cc1OC` it was 123%; in that of `Cc1ccc(C)c(N2CCN(C(=O)Cn3ncc4c(=O)oc5ccccc5c43)CC2)c1`, 71%.

Regarding `COC(=O)c1sc2cccc(F)c2c1S(=O)(=O)Nc1ccc(C)cc1Cl`, the survival is 63%. In the case of `CCOc1ccc(S(=O)(=O)c2c(C(=O)c3ccc(CC)cc3)cnc3ccc(C)cc23)cc1` it was 87%; in that of `CCOc1ccccc1N1CC(c2nc3ccccc3n2CCCOc2ccccc2)CC1=O` (configuration not stated), 58%; in that of `COc1ccc(CC2C(=O)Nc3ccc(Br)cc32)cc1OC` (configuration not stated), 75%. In the case of `COc1ccc(C)cc1NC(c1nnc(-c2ccccc2)o1)c1ccc(F)cc1Cl` (configuration not stated) it was 3% (active); in that of `COc1ccc(S(=O)(=O)n2nc(C)c(S(=O)(=O)N3CCCCCC3)c2C)cc1C`, 55%; in that of `CCc1nn2c(=O)c(S(=O)(=O)Nc3ccc(C)cc3C)c(C)nc2s1`, 75%. In the case of `CCc1ccc(OCc2nc(-c3ccc(OC)c(OC)c3)no2)c(Br)c1` it was 38%.

Turning to `CCCCN(CC)C(=O)CSc1nc2n[nH]c(C)c2c(=N)n1-c1cccc(Cl)c1`, the survival was -1% (active). In the case of `Cc1cc(C)n(-c2nc3cc(Cl)ccc3nc2N2CCN(c3cccc(C)c3C)CC2)n1` it was -1% (active); in that of `Cc1cccc(-c2nc3scc(CCNC(=O)c4ccc(Br)o4)n3n2)c1`, 74%; in that of `COc1ccc(CNC(=O)C2CCCCN2S(=O)(=O)c2ccc(F)cc2)cc1` (configuration not stated), 87%. In the case of `CCOc1ccc(C(=O)NCc2ccc3c(c2)CCN3C(=O)c2ccc(Cl)cc2)cc1` it was 81%.

`CC1CCN(C(=O)c2cc3n(n2)C(C(F)(F)F)CC(c2ccccc2)N3)C(C)C1` (configuration not stated): the survival is 123%. In the case of `O=c1cc2nc(-c3ccccc3)nc(SCc3cccc(Br)c3)n2[nH]1` it was 73%; in that of `CCOC(=O)c1ccc(N=C2NC(=O)/C(=C/c3ccc(N4CCOCC4)cc3)S2)cc1`, 107%; in that of `CCN1CCN(C(c2ccc(OC)cc2)c2c(O)cc(C)n(Cc3ccco3)c2=O)CC1` (configuration not stated), 71%. In the case of `Cc1ccc(Cn2c(CNS(=O)(=O)c3ccc(Cl)s3)nc3cccnc32)cc1` it was 136%. In the case of `Cc1ccc(-n2c(SCc3ccccc3F)nc3[nH]ncc3c2=O)cc1C` it was 80%. `Cc1cc(C)cc(NC(=O)c2cccc3c2C(=O)N(C2CCCCC2)C3)c1`: the survival is 42%.

Regarding `Cc1nn2c(-c3ccco3)ccnc2c1-c1ccc(F)cc1`, the survival was 75%. In the case of `CCCCn1cnc2cc(NCc3ccc(OCC)cc3)ccc21` it was 4% (active); in that of `Cc1c(C(=O)N2CCC(C)CC2)c(S(=O)(=O)Nc2cccc(C(F)(F)F)c2)c(C)n1C`, 78%; in that of `Cc1ccc(-c2nc3ccccn3c2Nc2ccccc2C)s1`, 11% (active). Regarding `CCCN(CCC)C(=O)CSc1nnc2cc(C)c3ccccc3n12`, the survival is 84%. Regarding `O=C1c2ccccc2C(=O)N1COc1cccc2cccnc12`, the survival is 101%. In the case of `CCc1nnc(SCc2c(F)cccc2Cl)c2cc3sccc3n12` it was 88%; in that of `Cc1c(Cl)cccc1-c1ccc(C(=O)Nc2ccc(F)cc2)o1`, -1% (active); in that of `COc1ccc(OC)c(NC(=O)C2=C(C)C(=O)OC23CCN(C(C)C)CC3)c1`, 0% (active).

As for `CC(C)c1cc2cc(/C=C/C(=O)O)c(O)cc2o1`, the survival is 39%.

Regarding `CC(=O)N1CCc2c(sc3c2c(=O)n(CCc2ccccc2)c(=O)n3Cc2ccc(Cl)cc2)C1`, the survival was 65%.

Consider `CCOC(=O)c1cc(-c2ccc(C)cc2)nn1Cc1ccccc1`, for which the survival is 0% (active). In the case of `Cc1ccc(Cl)cc1N1CCN(CCCNC(=O)c2ccc3nc(N4CCCCC4)sc3c2)CC1` it was 45%. For `COc1cc(NC(=O)c2cc3c(=O)n(Cc4cccs4)ccc3nc2C)cc(OC)c1OC`, the survival is -2% (active). In the case of `CC(C)CC(=O)NCC(c1ccc2c(c1)OCO2)N1CCN(c2ccccc2F)CC1` (configuration not stated) it was 76%; in that of `Cc1ccc(-n2c(SCC(=O)c3ccccc3)nc3c([nH]c4ccccc43)c2=O)cc1`, -6% (active); in that of `COc1ccc(-c2cnc(C)o2)cc1S(=O)(=O)Nc1ccc(C)c(F)c1`, 60%.

Regarding `CCCN1CCc2nc(SCC(=O)Nc3ccc(C)c(Cl)c3)[nH]c(=O)c2C1`, the survival was 99%.

As to `Cc1ccc(OCC(=O)Nc2c(C(=O)c3ccc(Cl)cc3)oc3ccccc23)cc1C`, the survival was 129%. In the case of `O=c1c2[nH]c3ccccc3c2nc(SCc2cccc(F)c2)n1-c1ccccc1` it was 53%; in that of `CCCOc1ccc(NC(=O)CC2C(=O)N(c3ccccc3)C(=O)N2Cc2ccc(F)cc2)cc1` (configuration not stated), -1% (active). In the case of `CCOC(=O)c1cnc2c(C)c(Cl)ccc2c1NCCc1ccc(OC)c(OC)c1` it was 4% (active); in that of `O=C(COc1ccccc1)Nc1ccc(C(=O)OCc2cc(=O)n3nc(C4CC4)sc3n2)cc1`, 64%. In the case of `CCOc1ccc(-c2nnc(SCC(=O)c3ccc(F)cc3)n2-c2ccccc2)cc1` it was 153%. Consider `COc1cc2c(cc1OC)n(CC(=O)c1ccc(C)cc1C)c(=O)n1nc(CCn3nc(C)cc3C)nc21`, for which the survival is 74%. In the case of `COc1cccc(/C=N/NC(=O)c2cccc(C)c2)c1O` it was 1% (active); in that of `CN(C)c1ccc(C(=O)Nc2c(C(=O)NC(C)(C)C)oc3ccccc23)cc1`, 65%. For the compound `CCOc1cc(S(=O)(=O)NC2CC2)c(OCC)cc1-n1cnnn1`, the survival was 102%. In the case of `CCOc1ccc(Nc2c(S(=O)(=O)c3ccc(Cl)cc3)cnc3ccc(OCC)cc23)cc1` it was 79%; in that of `CCOc1ccc(CCNC(=O)Cn2ncc3c(=O)oc4ccc(C)cc4c32)cc1`, 80%. In the case of `CC(C)c1ccc(NC(=O)CN2C(=O)C3(SCC(=O)N3c3ccc(F)cc3)c3ccccc32)cc1` (configuration not stated) it was 58%. In the case of `Cc1noc(-c2ccc(-c3noc(-c4ccccc4)n3)cc2)n1` it was -6% (active); in that of `COc1cc(-c2noc(CCC(=O)Nc3cc(C)ccc3C)n2)cc(OC)c1OC`, 82%. In the case of `COc1cc(NC(=O)CCc2c(C)n(C)c3cc(-c4ccccc4C)nn3c2=O)cc(OC)c1OC`, the survival is 130%. In the case of `CCCN(C(=O)Cc1nc(-c2ccc(OC)cc2)no1)c1ccccc1C` it was 87%; in that of `COC(=O)c1sc(-c2ccccc2)cc1NC(=O)Nc1ccc(Cl)cc1`, 4% (active); in that of `Cc1ccccc1C(=O)NCc1ccc2c(c1)CCN2C(=O)c1ccccc1`, 71%. For the compound `COc1ccc(C(=O)c2oc3ccccc3c2NC(=O)c2cc(=O)c3ccc(C)cc3o2)cc1Cl`, the survival was 87%.

Take `CC1=C(C(=O)Nc2ccccc2)C(c2ccc(C)o2)NC(=S)N1` (configuration not stated): the survival was 109%. In the case of `CNc1nc(OCC#N)nc(N2CCCCC2)n1` it was 119%. In the case of `Cc1ccc(-n2nnc(-c3nc(-c4cccs4)no3)c2N)cc1C` it was 100%; in that of `Nc1ccc2c(c1)ncn2CCO`, 115%.

For the origin of these results see PubChem BioAssay AID463173 (ICCB-Longwood Screening Facility, Harvard Medical School, 2010).
